Source: PubChem BioAssay
Unmarked numbers belong to inactive results. Calls of active or inactive are those of the source.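 Rule for the calls: active = z-score of at least 1.8 in each of two replicates, scored against plate mean and spread of sample wells; inactive = the rest.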

test: galactose survival enhancers in mitochondrial complex I cybrids – cell-based, galactose medium, ATP luminescence, primary screen (AID 1645843); conditions: complex I mutant cybrid cells, 72 h, stronger effect = higher value;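 note: positive z means more ATP and so rescue of galactose-driven cybrid death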

SMILES	z-score
FC(F)(F)c1cccc(Cc2noc(CCCN3CCCCC3)n2)c1	0.61
Cc1nsc(NC(=O)NCCC2CCCCCC2)n1	-1.07
Cc1nnc(NC(=O)N(C)CC2COc3ccccc3O2)s1 (stereo unspecified)	0.025
Cc1ccccc1-n1cc(-c2ccnc(NCc3nnc4n3CCCC4)n2)cn1	-0.305
COc1ccc(C(C)=O)c(OC2(C(=O)O)CCSCC2)c1	-0.58
CCN(Cc1ccncc1)C(=O)c1cc(-c2cnc(C)nc2)nc2c(C)cccc12	-0.835
Cc1cc(N2CCC(Cn3cc(CN)nn3)CC2)nc(-c2ccccc2O)n1	-1.23
CC[C@H](C)[C@H](N)C(=O)N1CCC(Cn2cc(C3CCCCC3)nn2)CC1	-0.81
Cc1cccc2c(=O)n(Cc3ccc(Cl)s3)cnc12	0.23
N#Cc1ccc(C(=O)N2CCNC(=O)C2Cc2ccccc2)cc1 (stereo unspecified)	-0.47
COCc1cn(CC2CCN(C(=O)CC3CCCCCC3)CC2)nn1	-0.465
Cc1cc(C)n(CC(C)n2cnc3sc4c(c3c2=O)CCCCC4)n1 (stereo unspecified)	2.45 (active)
COc1ccc(CN[C@@H]2CS(=O)(=O)C[C@H]2O)cc1OCc1ccc(F)cc1	-0.735
CN(C)C(=O)c1cccnc1-c1ccc2ncccc2c1	-0.545
CC(=O)c1c(C)nn(CC(=O)Nc2ccc(N3CCOCC3)cc2)c1C	-0.6
Cc1c(C(F)(F)F)nc(-c2ccc(CN(C)C)cc2)[nH]c1=O	-0.555
